Test results published in ChEMBL document CHEMBL4303122, “Identification of potential treatments for COVID-19 through artificial intelligence-enabled phenomic analysis of human cells infected with SARS-CoV-2” (2020).
Whole data set: some 1,600 compounds, median “Hit score” near 0.13, cut for the highest 2% near 0.46. For the sample, the highest values were picked, then their nearest neighbours and some compounds at random.

test system: SARS-CoV-2; assay: Antiviral activity against SARS-CoV-2 (USA-WA1/2020 strain) measured by imaging in HRCE cells at MOI 0.4 after 96 hrs (reported as hit score from 0-1 for on-disease vs off-disease activity: scores >0.6 considered hits); type: functional, Homo sapiens

| SMILES | Hit score |
| --- | --- |
| O=C(O)c1cccc(-c2noc(-c3ccccc3F)n2)c1 | 0.2151 |
| CN1CC(=O)N2[C@H](c3ccc4c(c3)OCO4)c3[nH]c4ccccc4c3C[C@@H]2C1=O | 0.2898 |
| C=C1[C@H](CO)[C@@H](O)C[C@@H]1n1cnc2c(=O)[nH]c(N)nc21.O | 0.1346 |
| CN(C)C(=O)c1cc2cnc(Nc3ccc(N4CCNCC4)cn3)nc2n1C1CCCC1 [RIBOCICLIB] | 0.1227 |
| C[C@H]1c2cccc(O)c2C(=O)C2=C(O)[C@]3(O)C(=O)C(C(N)=O)=C(O)[C@@H](N(C)C)[C@@H]3[C@@H](O)[C@@H]21.O [DOXYCYCLINE] | -0.02175 |
| C#C[C@]1(O)CC[C@H]2[C@@H]3CCC4=Cc5oncc5C[C@]4(C)[C@H]3CC[C@@]21C [DANAZOL] | 0.2899 |
| CC/C=C\C/C=C\C/C=C\C/C=C\C/C=C\CCCC(=O)O [ICOSAPENT] | 0.1484 |
| CC(C)(O)CNc1nc(Nc2ccnc(C(F)(F)F)c2)nc(-c2cccc(C(F)(F)F)n2)n1 [ENASIDENIB] | 0.1439 |
| C[C@]12CC[C@H]3[C@@H](CC[C@@]45O[C@@H]4C(O)=C(C#N)C[C@]35C)[C@@H]1CC[C@@H]2O [TRILOSTANE] | 0.3178 |
| C#C[C@]1(O)CC[C@H]2[C@@H]3CCC4=CC(=O)CC[C@@H]4[C@H]3CC[C@@]21C [NORETHINDRONE] | 0.1388 |
| CC(C)(C)NC[C@H](O)COc1ccccc1C1CCCC1 [PENBUTOLOL] | 0.4905 |
| C=C1CC[C@H](O)C/C1=C/C=C1\CCC[C@]2(C)[C@@H]([C@H](C)CCCC(C)(C)O)CC[C@@H]12 [CALCIFEDIOL ANHYDROUS] | 0.4579 |
| CCCN1CC(NS(=O)(=O)N(CC)CC)CC2Cc3c(O)cccc3CC21 (centres undefined) [QUINAGOLIDE] | 0.09123 |
| C=CCN1CC[C@]23c4c5ccc(O)c4O[C@H]2[C@@H](OCCOCCOCCOCCOCCOCCOCCOC)CC[C@@]3(O)[C@H]1C5 [NALOXEGOL] | 0.106 |
| C=CC[N+]1([C@H]2C[C@H]3[C@@H]4CC[C@H]5C[C@H](O)[C@@H](N6CCOCC6)C[C@]5(C)[C@H]4CC[C@]3(C)[C@H]2OC(C)=O)CCCC1 [ROCURONIUM] | 0.1086 |
| OC[C@H]1O[C@@](CO)(O[C@H]2O[C@H](CO)[C@@H](O)[C@H](O)[C@H]2O)[C@@H](O)[C@@H]1O [SUCROSE] | 0.09545 |
| CC1=C(C)C(=O)C(CCCCCCCCCC[P+](c2ccccc2)(c2ccccc2)c2ccccc2)=CC1=O | 0.06177 |

| SMILES | Hit score |
| --- | --- |
| CO/N=C(\C(=O)N[C@@H]1C(=O)N2C(C(=O)O)=C(CSc3nnnn3C)CS[C@H]12)c1csc(N)n1 [CEFMENOXIME] | 0.1641 |
| COc1ccc2c(c1)c(CC(=O)OCC(C(=O)O)c1ccccc1)c(C)n2C(=O)c1ccc(Cl)cc1 (centres undefined) | 0.05914 |
| COC(=O)N[C@H](C(=O)N1CCC[C@H]1c1ncc(-c2ccc(-c3ccc(-c4cnc([C@@H]5CCCN5C(=O)[C@@H](NC(=O)OC)C(C)C)[nH]4)cc3)cc2)[nH]1)C(C)C | -0.06011 |
| O=C(C[S+]([O-])Cc1ccco1)NC/C=C\COc1cc(CN2CCCCC2)ccn1 (centres undefined) [LAFUTIDINE] | 0.2245 |
| CO[C@H]1C[C@@H]2CC[C@@H](C)[C@@](O)(O2)C(=O)C(=O)N2CCCC[C@H]2C(=O)O[C@H]([C@H](C)C[C@@H]2CC[C@@H](OC(=O)C(C)(CO)CO)[C@H](OC)C2)CC(=O)[C@H](C)/C=C(\C)[C@@H](O)[C@@H](OC)C(=O)[C@H](C)C[C@H](C)/C=C/C=C/C=C/1C [TEMSIROLIMUS] | 0.4599 |
| CO/N=C(\C(=O)N[C@@H]1C(=O)N2C(C(=O)OCOC(=O)C(C)(C)C)=C(C)CS[C@H]12)c1csc(N)n1 | 0.2495 |
| COc1cccc(Nc2c(C(N)=O)cnc3c(C)cc(S(=O)(=O)c4cccc(C(=O)N(C)C)c4)cc23)c1 [GSK-256066] | -0.006373 |
| COc1cc2nccc(Oc3ccc(NC(=O)Nc4cc(C)on4)c(Cl)c3)c2cc1OC [TIVOZANIB] | 0.1611 |
| C=C1/C(=C\C=C2/CCC[C@]3(C)[C@@H]([C@H](C)/C=C/[C@H](C)C(C)C)CC[C@@H]23)C[C@@H](O)C[C@@H]1O [DOXERCALCIFEROL] | 0.4621 |
| CO[C@H]1C[C@@H]2CC[C@@H](C)[C@@](O)(O2)C(=O)C(=O)N2CCCC[C@H]2C(=O)O[C@H]([C@H](C)C[C@@H]2CC[C@@H](O)[C@H](OC)C2)CC(=O)[C@H](C)/C=C(\C)[C@@H](O)[C@@H](OC)C(=O)[C@H](C)C[C@H](C)/C=C/C=C/C=C/1C [SIROLIMUS] | 0.6828 |
| Cc1ccc2c(Cl)cc(Cl)c(O)c2n1 [CHLORQUINALDOL] | 0.2863 |
| CC(C)(C)NCC(O)COc1ccc(NC(=O)NC2CCCCC2)cc1 (centres undefined) [TALINOLOL] | 0.1441 |
| CCOc1nc2cccc(C(=O)O)c2n1Cc1ccc(-c2ccccc2-c2noc(=O)[nH]2)cc1 [AZILSARTAN] | 0.1513 |
| O=C(Nc1ccc(Cl)cc1)Nc1ccc(Cl)c(Cl)c1 [TRICLOCARBAN] | 0.4616 |
| CCCCC(F)(F)[C@@]1(O)CC[C@H]2[C@@H](CC(=O)[C@@H]2CCCCCCC(=O)O)O1 [LUBIPROSTONE] | 0.08446 |
| CC(COc1ccccc1Cc1ccccc1)N1CCCCC1 (centres undefined) [BENPROPERINE] | 0.02777 |
| CCn1c(=O)c2c(nc(/C=C/c3ccc(OC)c(OC)c3)n2C)n(CC)c1=O [ISTRADEFYLLINE] | 0.1372 |
